Test results published in PubChem BioAssay (Tox21).
Inconclusive results are not listed. Values without a mark were called inactive. The source made the active and inactive calls. The call rests on the fitted dose curve; in most records, active means well fitted activation curve with a large enough effect in the signal ratio in the repeat runs (not every such curve was filed as active); inconclusive means weak or mixed curves, or effect the other way; inactive means no such curve, though single readings can be large or run the other way; the % refers to the signal ratio.
On the % scale 0 is the no-effect control and ±100 the full control effect.

The compounds below were run against Peroxisome proliferator-activated receptor gamma (Homo sapiens) (UniProt P37231) (assay: qHTS assay to identify small molecule agonists of the peroxisome proliferator-activated receptor gamma (PPARg) signaling pathway (AID 743094)). Conditions: HEK293H PPARg-UAS-bla, beta-lactamase FRET ratio, 17 h; series mostly up to 57 µM; activation: at the top concentration.
Peroxisome proliferator-activated receptor gamma (Homo sapiens), sequence (P37231 whole entry, looked up): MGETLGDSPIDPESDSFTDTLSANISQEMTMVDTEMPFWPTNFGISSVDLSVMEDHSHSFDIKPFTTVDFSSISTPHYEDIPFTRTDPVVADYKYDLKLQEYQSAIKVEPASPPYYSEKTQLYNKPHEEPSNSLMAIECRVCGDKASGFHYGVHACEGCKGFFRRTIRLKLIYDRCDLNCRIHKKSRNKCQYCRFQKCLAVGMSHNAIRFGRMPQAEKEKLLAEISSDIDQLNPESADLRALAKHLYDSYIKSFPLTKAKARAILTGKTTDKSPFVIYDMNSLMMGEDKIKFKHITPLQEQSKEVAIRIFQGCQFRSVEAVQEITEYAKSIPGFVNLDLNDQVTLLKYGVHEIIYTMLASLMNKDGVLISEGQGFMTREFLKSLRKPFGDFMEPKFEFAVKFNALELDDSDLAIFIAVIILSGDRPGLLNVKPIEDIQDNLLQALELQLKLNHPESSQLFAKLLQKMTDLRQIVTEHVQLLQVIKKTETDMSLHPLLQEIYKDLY
How it was run: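 Beta-lactamase FRET fluorescence was the read-out after a 1 h room-temperature substrate step, following 17 h compound treatment at 37C of HEK293H cells expressing a UAS-driven bla reporter responsive to PPARg.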
`N[C@@H](CCC(=O)O)C(=O)O` was tested, and the “activation” value was 0.407%.
In the case of `CC(C)C1CCC(O)CC1` (stereo not given), the “activation” value is reported as 0.87%.
`CO[C@@]1(NC(=O)CSC[C@@H](N)C(=O)O)C(=O)N2C(C(=O)O)=C(CSc3nnnn3C)CS[C@@H]21` was tested, and the “activation” value was -0.478%.
In the case of `CCCCN1C=CN(C)C1`, the “activation” value is reported as -6.05% [at 26.2 µM].
For `CC(C#N)(CCC(=O)O)N=NC(C)(C#N)CCC(=O)O` (stereo not given), the “activation” value was 3.79%.
With `NS(=O)(=O)Cc1noc2ccccc12` the “activation” value was -0.335%.
With `O=S(=O)(O)c1cc(O)c(O)c(S(=O)(=O)O)c1` the “activation” value was -4.28%.
With `[O-][n+]1cccc(CO)c1` the “activation” value was 0.893%.
In the case of `O=C(O)CC(C(=O)O)S(=O)(=O)O` (stereo not given), the “activation” value is reported as 0.774%.
In the case of `NC(CCC(=O)O)C(=O)O` (stereo not given), the “activation” value is reported as -6.02%.
`c1ccc(Cc2ccccc2)cc1` was tested, and the “activation” value was 0.272%.
In the case of `NCCCC[C@H](N[C@@H](CCc1ccccc1)C(=O)O)C(=O)N1CCC[C@H]1C(=O)O`, the “activation” value is reported as -1.78% [at 26.2 µM].
For `CC(=O)c1ccccc1[N+](=O)[O-]`, the “activation” value was -0.579%.
In the case of `Nc1ccncc1N`, the “activation” value is reported as 0.665%.
In the case of `CCOC(=O)c1cnc2c(cnn2CC)c1NN=C(C)C`, the “activation” value is reported as 4.43%.
`CN1CC(=O)N/C1=N/C(=O)Nc1cccc(Cl)c1` was tested, and the Potency was “inactive”.
For `CC(=O)O[C@@]12CO[C@@H]1C[C@H](O)[C@@]1(C)C(=O)[C@H](O)C3=C(C)[C@@H](OC(=O)[C@H](O)[C@@H](NC(=O)OC(C)(C)C)c4ccccc4)C[C@@](O)([C@@H](OC(=O)c4ccccc4)[C@H]21)C3(C)C`, the “activation” value was -12.1%.
With `COc1cc(C(=O)NCc2ccc(OCCN(C)C)cc2)cc(OC)c1OC` the “activation” value was 0.414% [at 26.2 µM].
`O=[N+]([O-])c1ccc(/C=N\O)o1` was tested, and the “activation” value was 7.45%.
`CCN[C@@H]1C[C@H](N)[C@@H](OC2OC(CN)=CCC2N)[C@H](O)[C@H]1O[C@H]1OC[C@](C)(O)[C@H](NC)[C@H]1O` (stereo not given in full) was tested, and the “activation” value was 0.455%.
